From PubChem BioAssay (NCI)
Compounds without any hit were thinned out: in the full panel of roughly 79,000, 15% have a hit. Rule as the data show it: active = growth inhibition above about 70%; inactive = the rest.

Experiments:
[1] = NCI Yeast Anticancer Drug Screen. Data for the rad50 strain (AID 155);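 also: 0% = growth of vehicle-only cultures of the same strain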; conditions: S. cerevisiae rad50 strain growth inhibition, hits give high values; at 50.0 µM unless noted
Summary of the method: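 Compounds were tested on a yeast strain with an engineered DNA damage repair alteration; the reported value is growth inhibition normalised to vehicle treatment.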

[2] = NCI Yeast Anticancer Drug Screen. Data for the mec2-1 strain (AID 157); conditions: S. cerevisiae mec2-1 strain, hits give high values; at 50.0 µM unless noted
Summary of the method: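 mec2-1 yeast strain, carrying an alteration in DNA damage repair or cell cycle control, was exposed to compounds; growth inhibition was measured relative to vehicle-treated controls.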

[3] = NCI Yeast Anticancer Drug Screen. Data for the sgs1 mgt1 strain (AID 161);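 also: 0% = growth of cultures given vehicle only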; conditions: S. cerevisiae sgs1 mgt1 strain, hits give high values; at 50.0 µM unless noted
Summary of the method: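 Compounds are added to genetically altered yeast, and growth is compared with cultures given vehicle alone to give percent inhibition.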

[4] = NCI Yeast Anticancer Drug Screen. Data for the cln2 rad14 strain (AID 165);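 also: 0% = growth equal to vehicle treated cultures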; conditions: S. cerevisiae cln2 rad14 strain, hits give high values; at 50.0 µM unless noted
Summary of the method: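 Yeast carrying cln2 and rad14 alterations (cell cycle control and DNA damage repair) were exposed to compounds. Growth inhibition was measured against vehicle-treated controls.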

[5] = NCI Yeast Anticancer Drug Screen. Data for the bub3 strain (AID 167); conditions: S. cerevisiae bub3 mutant strain, hits give high values; at 50.0 µM unless noted
Summary of the method: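 Growth of a checkpoint-deficient yeast mutant is measured after compound exposure. Values represent inhibition relative to vehicle.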

[6] = NCI Yeast Anticancer Drug Screen. Data for the mlh1 rad18 strain (AID 175); conditions: S. cerevisiae mlh1 rad18 strain growth inhibition, hits give high values; at 50.0 µM unless noted
Summary of the method: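 Growth inhibition of the yeast strain was measured after compound exposure and expressed relative to vehicle-treated controls. The strain carries defined defects in DNA damage repair.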

Measured: growth inhibition

CCCCSc1ncnc2nc[nH]c12
inactive: [1] -38% | [2] -15.4% | [3] -9.05% | [4] -21.4% | [5] -7.45% | [6] -15.7%

Cc1ccc(N2CCC(O)C2)cc1 (stereo unspecified)
inactive: [1] -19.4% | [2] -8.5% | [3] -7.05% | [4] 4.95% | [5] -8.4% | [6] -25.9%

CC(=O)N(C)c1ccc(NC(=O)C2CCCCC2C(=O)O)cc1 (stereo unspecified)
inactive: [1] 6.95% | [2] 8.6% | [3] 6.2% | [4] 3.65% | [5] 22.2% | [6] -14.2%

CCOC(=O)C(NC(=O)CC)(Nc1ccc(S(=O)(=O)Nc2nc(C)cc(C)n2)cc1)C(F)(F)F (stereo unspecified)
inactive: [1] -5.6% | [2] -3.4% | [3] 8.55% | [4] 21.6% | [5] 2.5% | [6] 7.65%

O=C1OC2(CCCCC2)OC1c1ccccc1 (stereo unspecified)
inactive: [1] 23.4% | [2] 4.2% | [3] 11.9% | [4] 10.5% | [5] 16.2% | [6] 33.5%

COc1cc2c(cc1OC)C1Cc3ccccc3CCN1CC2 (stereo unspecified)
inactive: [1] -23.4% | [2] -7.1% | [3] -16.8% | [4] -23.8% | [5] -9.95% | [6] -19.4%

FC(F)(F)c1ccc(C2=CCCCC2)cc1
inactive: [1] 24.1% | [2] 6.45% | [3] 4.45% | [4] 24.5% | [5] -18.6% | [6] 13.2%

Clc1ccc(N=Nc2nc3ccccc3nc2N=Nc2ccc(Cl)cc2Cl)c(Cl)c1
inactive: [1] -32.5% | [2] -4.6% | [3] -13.2% | [4] 3.25% | [5] -5.75% | [6] 0.55%

C/C=C/C=C/C(=O)OCCCC
inactive: [1] 6.95% | [2] -0.65% | [3] -8.55% | [4] 5.65% | [5] 15.1% | [6] -1.75%

Nc1c(Cl)ncnc1Nc1ccc(CCO)cc1
inactive: [1] -3.6% | [2] -9.25% | [3] 22.6% | [4] -60.3% | [5] -4.4% | [6] -8.75%

Nc1c(F)c(F)c(N=Nc2ccccc2)c(F)c1F
inactive: [1] 5.2% | [2] 7.1% | [3] 3.8% | [4] 7.05% | [5] 24.4% | [6] -17.1%

CCS(=O)(=O)/C=C/c1cccs1
inactive: [1] -9.1% | [2] -7.95% | [3] -8.65% | [4] -47.6% | [5] 4.8% | [6] -17.6%

COc1nc(NC2OC(CO)C(O)C(O)C2O)c(I)c(=O)[nH]1 (stereo unspecified)
inactive: [1] 5.3% | [2] -3.4% | [3] 2% | [4] -6.25% | [5] -4.75% | [6] 21.8%

CC1=C(c2ccccc2)C(c2ccccc2)=C(C)C1=NNc1ccc([N+](=O)[O-])cc1[N+](=O)[O-]
inactive: [1] 10.6% | [2] 11.8% | [3] 0.8% | [4] 16.4% | [5] -3.25% | [6] 1.4%

CCOC(=O)N/N=C/c1ccccc1C
inactive: [1] -9.05% | [2] -3.15% | [3] -6.9% | [4] 25.2% | [5] -3.5% | [6] -15.4%

COC1/C=C/OC2(C)Oc3c(C)c(O)c4c(O)c(c(C5SCCS5)c(O)c4c3C2=O)NC(=O)C(C)=C/C=C\C(C)C(O)C(C)C2OC(C)(C)OC(C1C)C2C (stereo unspecified)
inactive: [1] 2.15% | [2] 33% | [3] 22.8% | [4] 15.6% | [5] 14.4% | [6] 38%

CCC(=O)OCC(CC(=O)NCCc1ccccc1)=NCCc1ccccc1
inactive: [1] 18.6% | [2] -0.6% | [3] 16.6% | [4] 9.15% | [5] 2.55% | [6] 14.9%

CCN(CCOC)C(C)=O
inactive: [1] 2.15% | [2] 2.25% | [3] 17.6% | [4] -1.75% | [5] -0.45% | [6] -3.05%

Cc1cc(N)ccc1-c1cc(C)c(N)c(C)c1C
inactive: [1] -39.4% | [2] -21.9% | [3] -7.8% | [4] 13.2% | [5] -18.7% | [6] -15.1%

COC(=O)NCC1OCC2OC(C)(C)OC12 (stereo unspecified)
inactive: [1] 14.8% | [2] 3.25% | [3] -10.9% | [4] -62.5% | [5] 14.8% | [6] 9.35%

O=C(O)c1cccc(S(=O)(=O)c2ccc([N+](=O)[O-])cc2)c1
inactive: [1] -0.25% | [2] 0.55% | [3] 4.9% | [4] -6.15% | [5] -5.7% | [6] 14.2%
